In PubChem BioAssay (NCATS):
Inconclusive results are not listed. Calls of active or inactive are those of the source. Unless noted, the call rests on the fitted dose curve; in most records, active means well fitted cell-killing curve with a large enough effect; inconclusive means small, poorly fitted or top-dose-only effect; inactive means flat fitted curve, though single readings scatter.

What was measured:
[1] = Cell Viability - LYMP2-002 (AID 977); further: series mostly up to about 92 µM
Procedure, shortened: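 Luminescent ATP readout (CellTiter-Glo, 30 min room temperature) after 24 h compound exposure at 37 C of a human lymphoblastoid line, 2500 cells/well. AC50 values derived by standard Hill fitting of qHTS concentration-response data.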

[2] = Cell Viability - LYMP2-006 (AID 978); further: series mostly up to about 92 µM; nearly all actives have a fitted effect of over 60% in size
Procedure, shortened: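 Potency values are Hill-fit AC50s for decreases in intracellular ATP (CellTiter-Glo luminescence). LYMP2-006 lymphoblastoid cells, 2500 per well, were exposed to compound in complete culture medium for 24 hr at 37 C.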

[3] = Cell Viability - LYMP2-007 (AID 979);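 further: cells exposed to compound for 24 h before reading; nearly all actives have a fitted effect of over 60% in size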
Procedure, shortened: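 Human lymphoblastoid LYMP2-007 cells (2500/well) preincubated 5 h at 37 C, then treated 24 h at 37 C in complete medium. Viability by CellTiter-Glo ATP luminescence after 30 min at room temperature; AC50 from Hill fits.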

[4] = Cell Viability - LYMP2-008 (AID 980); further: nearly all actives have a fitted effect of over 60% in size
Procedure, shortened: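 LYMP2-008 lymphoblastoid cells (2500/well) plated 5 h, then treated 24 h at 37 C in complete medium. Viability read as intracellular ATP by CellTiter-Glo luminescence after 30 min at room temperature; AC50 from Hill fits.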

[5] = Cell Viability - LYMP2-010 (AID 981); further: nearly all actives have a fitted effect of over 55% in size
Procedure, shortened: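 Human lymphoblastoid LYMP2-010 cells (2500/well) treated 24 h at 37 C in complete medium; viability read as intracellular ATP by CellTiter-Glo luminescence. AC50 from Hill fits of concentration-response data; tetraoctylammonium bromide positive control.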

[6] = Cell Viability - LYMP2-012 (AID 982);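 further: cellular ATP by luciferase luminescence where a drop means cytotoxicity; cells exposed to compound for one day before reading; nearly all actives have a fitted effect of over 55% in size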
[7] = Cell Viability - LYMP2-014 (AID 983); further: series mostly up to about 92 µM; nearly all actives have a fitted effect of over 50% in size
Procedure, shortened: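 LYMP2-014 human lymphoblastoid cells, 2500/well, treated 24 h at 37 C in complete medium; viability by CellTiter-Glo ATP luminescence after 30 min at room temperature. AC50 from Hill fits of qHTS concentration-response; tetraoctylammonium bromide positive control.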

[8] = Cell Viability - LYMP2-016 (AID 984); further: nearly all actives have a fitted effect of over 55% in size
Procedure, shortened: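 Cytotoxicity was scored by luminescent ATP content (CellTiter-Glo) after 24 h compound exposure at 37 C of a human lymphoblastoid line at 2500 cells/well. Concentration-response data were fitted to the Hill equation for AC50.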

[9] = Cell Viability - LYMP2-018 (AID 985);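 further: compound exposure lasted 24 hr at 37 °C; nearly all actives have a fitted effect of over 50% in size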
Procedure, shortened: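 Human lymphoblastoid LYMP2-018 cells, 2500/well, settled 5 hr at 37 C then exposed to compound 24 hr at 37 C; intracellular ATP measured by CellTiter-Glo luminescence. AC50 from Hill-equation concentration-response fits.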

[10] = Cell Viability - LYMP2-020 (AID 986); further: series mostly up to about 92 µM; nearly all actives have a fitted effect of over 55% in size
Procedure, shortened: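 Human lymphoblastoid LYMP2-020 cells (2500/well) preincubated 5 h at 37 C, then treated 24 h at 37 C. Viability measured as intracellular ATP by CellTiter-Glo luminescence after 30 min at room temperature; AC50 from Hill fits.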

[11] = Cell Viability - LYMP2-022 (AID 987); further: nearly all actives have a fitted effect of over 55% in size
Procedure, shortened: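 LYMP2-022 lymphoblastoid cells (2500/well, complete medium) were treated with compounds for 24 hours at 37 C; intracellular ATP was then read by CellTiter-Glo luminescence after 30 min at room temperature. AC50 values were derived from Hill-equation fits.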

[12] = Cell Viability - LYMP2-024 (AID 988); further: nearly all actives have a fitted effect of over 60% in size
Procedure, shortened: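 Human lymphoblastoid LYMP2-024 cells (2500/well) rested 5 hr, then treated with compound for 24 hr at 37 C in complete medium. Viability was measured as intracellular ATP by CellTiter-Glo luminescence. AC50 values came from Hill-equation fits.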

[13] = Cell Viability - LYMP2-026 (AID 989); further: nearly all actives have a fitted effect of over 50% in size
Procedure, shortened: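 Human lymphoblastoid LYMP2-026 cells, 2500/well, exposed to compound 24 h at 37 C in complete medium. Viability as intracellular ATP by CellTiter-Glo luminescence; AC50 from Hill fits of qHTS concentration-response.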

[14] = Cell Viability - LYMP1-002 - Assay at 24 hr (AID 993)
Procedure, shortened: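 Human lymphoblastoid LYMP1-002 cells (2500/well) treated 24 h at 37 °C; viability as intracellular ATP by CellTiter-Glo luminescence. Tetraoctylammonium bromide as positive control; AC50 from Hill-equation fits of qHTS concentration-response.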

[15] = qHTS Assay for Identification of Small Molecule Inducers of Hypoxia Response (AID 2120; active means well fitted curve in the direction sought with a large enough effect in the signal ratio, with a control signal flat, not every such curve was filed as active; the % refers to the signal ratio)
Procedure, shortened: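 HRE-bla ME-180 cells in Opti-MEM with 0.5% dialyzed FBS, pre-plated 4-5 h, then compound titration for 17 h at 37 degrees Celsius. CCF4 loaded 2.5 h at room temperature; 460/530 nm ratio gave %Activity and AC50 for induction.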

[16] = molecular target: Estrogen receptor (Homo sapiens) (UniProt P03372); assay: qHTS assay for small molecule antagonists of estrogen receptor alpha signaling (AID 588513; active means well fitted curve in the direction sought with a large enough effect in the signal ratio, with a control signal flat, not every such curve was filed as active; the % refers to the signal ratio)
Procedure, shortened: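 Antagonist mode: inhibition of 0.5 nM 17-beta-estradiol-driven beta-lactamase reporter in HEK 293 ER-alpha-UAS-bla cells, 18 h at 37C, CCF4 readout after 2 h at RT. Normalised to estradiol and DMSO; titration fitted to Hill.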

[17] = molecular target: Estrogen receptor (Homo sapiens) (UniProt P03372); assay: qHTS assay for small molecule agonists of estrogen receptor alpha signaling (AID 588514; calls by dose curve; further: nearly all actives have a fitted effect of over 70% in size)
Procedure, shortened: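 ER-alpha-UAS-bla GripTite HEK293 cells, 5000/well in 2% charcoal/dextran-stripped FBS medium, treated with compound titrations 18 h at 37 C. CCF4 beta-lactamase read by fluorescence after 2 h RT; normalised to 20 nM 17-beta-estradiol (100%) and DMSO (0%), Hill fit for EC50 and efficacy.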

[18] = Cell Viability - LYMP1-002 - Assay at 40 hr (AID 994); further: nearly all actives have a fitted effect of over 60% in size
Procedure, shortened: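 LYMP1-002 human lymphoblastoid cells (2500/well, complete medium) were treated with compounds for 40 hr at 37 C. Intracellular ATP was measured by CellTiter-Glo luminescence, and AC50 values came from Hill-equation fits of concentration-response data; tetraoctylammonium bromide was the positive control.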

[19] = molecular target: Androgen receptor (Homo sapiens) (UniProt P10275); assay: qHTS assay for small molecule antagonists of androgen receptor signaling (AID 588516; active means well fitted curve in the direction sought with a large enough effect in the signal ratio, with a control signal flat, not every such curve was filed as active; the % refers to the signal ratio)
Procedure, shortened: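 Antagonist mode: inhibition of R1881-stimulated (10 nM final) bla reporter in GeneBLAzer AR HEK 293 cells, 16 h at 37C, compounds titrated. IC50 and efficacy from Hill-equation fits of 405/460–530 nm FRET ratios.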

Measured: Potency

Chain of Estrogen receptor (Homo sapiens) (P03372 whole entry, looked up): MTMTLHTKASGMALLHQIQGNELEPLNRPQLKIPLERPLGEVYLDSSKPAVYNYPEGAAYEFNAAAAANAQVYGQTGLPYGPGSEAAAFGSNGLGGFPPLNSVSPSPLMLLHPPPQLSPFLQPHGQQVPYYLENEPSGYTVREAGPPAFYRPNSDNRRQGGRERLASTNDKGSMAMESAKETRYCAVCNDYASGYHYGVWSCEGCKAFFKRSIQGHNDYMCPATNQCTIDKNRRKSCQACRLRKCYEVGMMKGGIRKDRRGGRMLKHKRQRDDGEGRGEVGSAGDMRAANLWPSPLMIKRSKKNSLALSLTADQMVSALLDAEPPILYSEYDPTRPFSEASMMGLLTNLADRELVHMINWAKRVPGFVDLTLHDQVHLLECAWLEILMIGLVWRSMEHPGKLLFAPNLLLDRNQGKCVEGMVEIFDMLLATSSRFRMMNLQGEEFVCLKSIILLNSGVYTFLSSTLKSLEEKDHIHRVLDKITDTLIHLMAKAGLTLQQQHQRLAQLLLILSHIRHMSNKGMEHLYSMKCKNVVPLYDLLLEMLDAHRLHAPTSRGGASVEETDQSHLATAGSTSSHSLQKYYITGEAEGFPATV
Chain of Androgen receptor (Homo sapiens) (P10275 whole entry, looked up): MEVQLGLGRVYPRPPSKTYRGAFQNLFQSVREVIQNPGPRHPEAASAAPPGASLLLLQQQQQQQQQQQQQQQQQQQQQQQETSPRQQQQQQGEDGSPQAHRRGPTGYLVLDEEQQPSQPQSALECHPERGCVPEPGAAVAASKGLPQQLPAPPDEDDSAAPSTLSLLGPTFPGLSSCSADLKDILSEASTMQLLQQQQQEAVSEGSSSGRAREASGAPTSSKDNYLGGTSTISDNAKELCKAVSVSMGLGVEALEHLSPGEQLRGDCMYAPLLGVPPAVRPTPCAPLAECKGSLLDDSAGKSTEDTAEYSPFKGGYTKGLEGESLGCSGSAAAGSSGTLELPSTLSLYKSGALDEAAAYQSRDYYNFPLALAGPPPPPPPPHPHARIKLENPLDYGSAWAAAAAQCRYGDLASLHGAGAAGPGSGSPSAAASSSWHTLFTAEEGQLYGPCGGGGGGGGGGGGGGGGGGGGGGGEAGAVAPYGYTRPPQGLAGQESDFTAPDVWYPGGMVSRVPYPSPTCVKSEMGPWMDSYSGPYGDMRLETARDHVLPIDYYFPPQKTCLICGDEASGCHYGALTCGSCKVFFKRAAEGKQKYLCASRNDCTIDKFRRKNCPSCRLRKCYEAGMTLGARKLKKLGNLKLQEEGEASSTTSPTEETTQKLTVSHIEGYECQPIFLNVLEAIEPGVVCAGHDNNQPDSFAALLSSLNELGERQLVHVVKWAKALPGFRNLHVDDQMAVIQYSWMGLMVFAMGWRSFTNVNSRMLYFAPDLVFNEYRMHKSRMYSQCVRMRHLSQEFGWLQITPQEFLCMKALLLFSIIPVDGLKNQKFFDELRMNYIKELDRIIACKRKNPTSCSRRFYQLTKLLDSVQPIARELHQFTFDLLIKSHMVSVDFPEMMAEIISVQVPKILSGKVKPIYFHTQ

CCOc1cccc(N)c1
not listed: [18] | [19]
inactive: all other assays above

Nc1cccc([N+](=O)[O-])c1
not listed: [8] | [14]
inactive: all other assays above

CCN(Cc1ccccc1)c1ccccc1
not listed: [8]
inactive: all other assays above

Cc1ccc(C#N)cc1
not listed: [19]
inactive: all other assays above

Cc1ccc2cccnc2c1
inactive: all assays above

Clc1cc(Cl)cc(Cl)c1
not listed: [19]
inactive: all other assays above

CCCC(Cl)CCCC(Cl)CCC(Cl)CCC(Cl)CCC(Cl)CCCC(Cl)CCC (centres undefined)
not listed: [8]
inactive: all other assays above

C=CCCCC
not listed: [18] | [19]
inactive: all other assays above

Cc1cccc(C(=O)O)c1
not listed: [18]
inactive: all other assays above

CC(C)N(C)C
not listed: [19]
inactive: all other assays above

CC#N
not listed: [19]
inactive: all other assays above

BrC(Br)C(Br)Br
not listed: [9]
inactive: all other assays above

Nc1cc(S(=O)(=O)O)ccc1O
not listed: [5]
inactive: all other assays above

CCCCCCCCC/C=C/CC1CC(=O)OC1=O (centres undefined)
inactive: all assays above

Nc1cccc(O)c1
not listed: [19]
inactive: all other assays above

CC(C)(C)c1ccc(OCC2CO2)cc1 (centres undefined)
not listed: [18] | [19]
inactive: all other assays above

COC(=O)CCC(=O)OC
not listed: [19]
inactive: all other assays above
